# According to PubChem BioAssay AID449762 (Southern Research Specialized Biocontainment Screening …, 2010):
# In all, about 330,000 compounds went through this assay and about 1,900 (0.58%) were called active. Roughly 4% stayed inconclusive and do not appear here. Not all results are given here. Entries with a potency or affinity are not part of this list. A number with no mark means an inactive call. Cut-off read from the data, not from the text of the source: inconclusive = inhibition above about 70% without an active follow-up result; inactive = below that.
# Experiment: M. tuberculosis growth inhibition, HTS (AID 449762);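 note: bacterial growth assessed after seven days of incubation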
# Settings: M. tuberculosis H37Rv growth inhibition, 7H9 media; at 25 µM; stronger effect = higher value
row,SMILES,inhibition [%]
1,COc1ccc(S(=O)(=O)N2CCN(C(=O)CCNC(=O)c3ccccc3Cl)CC2)cc1,-12.2
2,COc1cc(OC)nc(Oc2cc(/C=N/O)ccc2OC)n1,6.12
3,O=C(O)c1ccccc1NS(=O)(=O)c1ccc(NN=Cc2ccc(F)cc2)c([N+](=O)[O-])c1,9.86
4,OC1(c2ccc(F)cc2)CCN(Cc2nnnn2Cc2cccs2)CC1,5.23
5,CC(C)OC(=O)CSc1nnnn1-c1ccc2c(c1)OCCO2,-0.39
6,O=C(O)CSc1nnnn1-c1ccc2c(c1)OCCO2,-0.83
7,O=C(NCCC1=CCCCC1)C1CCN(S(=O)(=O)c2cccc(C(F)(F)F)c2)CC1,5.79
8,CCOC(=O)CSc1nn(C)c(=S)s1,0.33
9,CSc1nsc(SCCN2C(=O)c3ccccc3C2=O)n1,2.52
10,Nc1nnc(SCCN2C(=O)c3ccccc3C2=O)s1,-1.41
11,CCOC(=O)CSc1nnc(-c2ccccc2)c(=O)[nH]1,-2.8
12,Cc1cc(C)nc(NC(=O)CSc2nn(-c3ccccc3)c(=S)s2)n1,-0.15
13,CCOC(=O)CSc1snnc1C,-6.63
14,Cc1ccc(NC(=S)N(CCN(C)C)C(C)c2cccnc2)c(C)c1 (stereo unspecified),4.11
15,COC(=O)c1cc(OC)c(OC)cc1NC(=O)c1c(-c2ccccc2Cl)noc1C,-3.97
16,Cc1ccc(-c2csc(NC(=O)c3ccccc3Cl)c2C(=O)O)cc1,13.9
17,CSc1cccc(NC(=O)C2C3C=CC4(O3)C2C(=O)N(CCCN2CCOCC2)C4C(=O)NC2CCCCC2)c1 (stereo unspecified),3.36
18,O=C(c1ccccc1F)N1CCN(S(=O)(=O)c2ccc3ccccc3c2)CC1,7.72
19,COc1ccc(NS(=O)(=O)c2cc(NC(=O)C3CC3)ccc2N2CCCCC2)cc1,1.69
20,CC(=O)N1CCn2c3c(c4cc(C)ccc42)CCCC31 (stereo unspecified),4.84
21,Cc1ccc2c(c1)c1c3n2CCN(C(=O)CN2CCN(C)CC2)C3CCC1 (stereo unspecified),-3.37
22,CC(C)CCN1CCN(CC(c2ccccc2)c2ccccc2)CC1CCO (stereo unspecified),-4.44
23,Cc1ccc(Cn2c(=N)c(C(=O)NCc3ccco3)cc3c(=O)n4ccccc4nc32)cc1,4.13

row,SMILES,inhibition [%]
1,COCCn1c(=N)c(C(=O)NCc2ccco2)cc2c(=O)n3cc(C)ccc3nc21,0.47
2,COc1ccc(NC(=O)CN2CCN(c3nc(-c4ccc(F)cc4)cs3)CC2)c(OC)c1,8.68
3,O=[N+]([O-])c1ccc(F)c(N=Cc2ccc(Br)s2)c1,1.92
4,CCN(CC)C(=O)Oc1ccc2c(=O)c(-c3ccccc3)coc2c1,64.8
5,COc1ccc(-c2coc3cc(OC(=O)N4CCOCC4)ccc3c2=O)cc1,10.6
6,CCOc1ccc(N(CC(=O)Nc2cc(C)cc(C)c2)S(C)(=O)=O)cc1,7.61
7,N#C/C(=C/c1ccccc1[N+](=O)[O-])C(=O)NCc1ccco1,-4.24
8,CCCCSC1=NN1c1nc(N)nc(C)c1CC,-7.73
9,CC1CN(C(=O)c2cc([N+](=O)[O-])cc([N+](=O)[O-])c2)CC(C)O1 (stereo unspecified),-5.16
10,CC1CN(C(=S)c2cccc([N+](=O)[O-])c2)CC(C)O1 (stereo unspecified),-2.37
11,Cc1nn(CC(C)C(=O)N2CCN(S(=O)(=O)c3ccc(Cl)cc3)CC2)c(C)c1C (stereo unspecified),-2.72
12,CCCCCCCCc1nc(SC(C)C(=O)O)n[nH]1 (stereo unspecified),-1.56
13,COc1ccc(C2Nc3ccccc3NC3=C2C(=O)CC(C)(C)C3)c(OC)c1OC (stereo unspecified),8.53
14,COc1ccc(NC(=O)c2ccc([N+](=O)[O-])o2)cc1,6.03
15,COc1ccc(-c2nnc(NC(=O)CS(=O)(=O)c3ccc(F)cc3)o2)c(OC)c1,7.17
16,COc1ccc(S(=O)(=O)N(C)CC(=O)NCc2ccco2)cc1Cl,2.22
17,CCCn1nnc(NC(=O)COc2ccccc2Cl)n1,-5.02
18,CCCn1nnc(NC(=O)COc2ccc(C3CCCCC3)cc2)n1,-1.63
19,Cc1cc(C(=O)N(C)CC2CCCN(CCc3ccc(F)cc3)C2)c(C)o1 (stereo unspecified),-2.12
20,N=C1c2ccccc2CN1NC(=O)COc1ccc(Cl)cc1,-8.46
21,CCc1nn(CCCC(=O)N2CCc3ccccc3C2)c(=O)c2cc3occc3n12,-0.11
22,CC(=O)c1ccc(NC(=O)CSc2cn[nH]n2)cc1,4.87
23,COc1cccc(NC(=O)CSc2nc(O)c(C)c(=O)n2-c2ccc(C)cc2)c1,-11.9
